Measurements reported in PubChem BioAssay (NCATS).
Results filed as inconclusive are left out. Calls of active or inactive are those of the source. Calls come from the whole dose curve; as a rule, active = well fitted cell-killing curve with a large enough effect; inconclusive = small, poorly fitted or top-dose-only effect; inactive = flat fitted curve, though single readings scatter.

Test: qHTS assay to identify small molecule inhibitors of chordoma cells - UCH-2 (AID 1259356)
Settings: UCH-2 chordoma viability, CellTiter-Glo ATP luminescence, 48 h; series mostly up to 46.1 µM
Excerpt: NIH Chemical Genomics Center [NCGC]
Chordoma is a rare and slow growing tumor that can occur anywhere along the spine, from the base of the skull to the tailbone. Current treatment options for chordoma is surgery and radiation therapy for those who are not candidates for surgery. But chordomas tend to return in the same location or surrounding areas of the original tumor after surgery and/or radiation. Chemotherapy can slow down the progression of the tumor. As chordoma is slow growing, the general cytotoxic agents that kill fast growing cells are ineffective, and some patients have been reported to respond to molecularly targeted drugs.
NCATS Pharmaceutical Collection (NPC) containing approximately 3000 clinically approved and investigational drugs were used to screen at 15 concentrations in a chordoma cell lines, UCH-2, to identify small molecule compounds that can inhibit chordoma cell growth.
NCGC Assay Protocol Summary:
Human chordoma cell line UCH-2 was dispensed at 800 per well in 4uL of culture medium into white solid bottom 1536-well plates (Corning Life Sciences, Corning, NY) using a Multidrop Combi (Thermo Scientific, Waltham, MA) dispenser. The assay plates were incubated at 37 C and 5% CO2 for an overnight, and then 23nL of compounds dissolved in DMSO and positive control were transferred using a Pintool station (Wako, San Diego, CA). Compound treatment was followed by the addition of 1uL of the combination compounds (1uM Auranofin, 500nM each of Camptothecin, Doxorubicin, Rubitecan, and Topotecan) and assay medium to each well of the assay plates using Flying Reagent Dispenser (FRD, Aurora Discovery, San Diego, CA). The assay plates were incubated at 37 C and 5% CO2 for 48hr. Then 5uL of CellTiter-Glo reagent (Promega Corporation, Madison, WI) was added to each well of the assay plates using FRD. After 30min incubation at room temperature, the luminescence signal was quantified using a ViewLux plate reader (PerkinElmer, Shelton, CT).

| Structure (SMILES) | outcome |
| --- | --- |
| Nc1ccn([C@@H]2O[C@H](CO)[C@H](O)C2(F)F)c(=O)n1 | inactive |
| COc1c(N2C[C@@H]3CCCN[C@H]3C2)c(F)cc2c(=O)c(C(=O)O)cn(C3CC3)c12 | inactive |
| Nc1ccc(S(=O)(=O)Nc2ncccn2)cc1 | inactive |
| COc1cc(C(=O)NS(=O)(=O)c2ccccc2C)ccc1Cc1cn(C)c2ccc(NC(=O)OC3CCCC3)cc12 | inactive |
| CN1c2cc(O)c(N=NC(N)=O)cc2CC1S(=O)(=O)O (centres undefined) | inactive |
| CCC1=C[C@@H]2CN(C1)Cc1c([nH]c3ccccc13)[C@@](C(=O)OC)(c1cc3c(cc1OC)N(C)[C@@H]1[C@@](O)(C(=O)OC)[C@H](OC(C)=O)[C@]4(CC)C=CCN5CC[C@]31[C@@H]54)C2 | inactive |
| CN[C@H]1CCc2cc(OC)c(OC)c(OC)c2-c2ccc(OC)c(=O)cc21 | inactive |
| Cc1nc2ccc(CN(C)c3ccc(C(=O)N[C@@H](CCC(=O)O)C(=O)O)s3)cc2c(=O)[nH]1 | inactive |
| Nc1ccn([C@@H]2CS[C@H](CO)O2)c(=O)n1 | inactive |
| CC[C@H]1CN2CCc3cc(OC)c(OC)cc3[C@H]2C[C@@H]1C[C@@H]1NCCc2cc(OC)c(OC)cc21 | inactive |
| COC(=O)C[C@](O)(CCCC(C)(C)O)C(=O)O[C@@H]1C(OC)=C[C@]23CCCN2CCc2cc4c(cc2[C@H]13)OCO4 | inactive |
| COC(=O)C1=C(C)NC(C)=C(C(=O)OCCN2CCN(C(c3ccccc3)c3ccccc3)CC2)C1c1cccc([N+](=O)[O-])c1 (centres undefined) | inactive |
| O=c1[nH]c(=O)n(C2CCCO2)cc1F (centres undefined) | inactive |
| C[C@H]1C[C@@H]2[C@@H]([C@@H](O)C[C@@]3(C)[C@H]2CC[C@]3(O)C(=O)CO)[C@@]2(C)C=CC(=O)C=C12 | inactive |
| CC1(C)O[C@@H]2C[C@@H]3[C@H]4C[C@@H](F)C5=CC(=O)C=C[C@]5(C)[C@@]4(F)[C@@H](O)C[C@]3(C)[C@]2(C(=O)CO)O1 | inactive |
| CC=CC1=C(C(=O)O)N2C(=O)[C@H](NC(=O)[C@H](N)c3ccc(O)cc3)[C@@H]2SC1 | inactive |
| O=C(O)CO.[NH2-].[NH2-].[Pt+2] | inactive |
| COc1ccc(CC2c3cc(OC)c(OC)cc3CC[N+]2(C)CCC(=O)OCCCCCOC(=O)CC[N+]2(C)CCc3cc(OC)c(OC)cc3C2Cc2ccc(OC)c(OC)c2)cc1OC (centres undefined) | inactive |
| CC(C)(C)NC(=O)[C@H]1CN(Cc2cccnc2)CCN1C[C@@H](O)C[C@@H](Cc1ccccc1)C(=O)N[C@H]1c2ccccc2C[C@H]1O | inactive |
